Results on 18 sequences are retold here after PMC11006913.

Where a chain is given by its changes, count along the chain named.

Holding throughout (test): PBM; 200 nM protein, PBS
Holding throughout (details): dsDNA, one strand shown

Assay [1] addresses T1, VENTX (Homo sapiens, UniProt O95231 78-163, R121Q).
T1 sequence: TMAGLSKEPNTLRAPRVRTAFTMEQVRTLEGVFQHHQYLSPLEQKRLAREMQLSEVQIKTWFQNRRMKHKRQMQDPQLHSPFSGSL

Assay [2] has as its target T2, VENTX (Homo sapiens, UniProt O95231 78-163).
T2 sequence: T1 sequence with Q44R

Assay [3] deals with T3, VENTX (Homo sapiens, UniProt O95231 78-163, Y115F).
T3 sequence: T1 sequence with Y38F, Q44R

As to ATTATGTC, the binding signal with VENTX [1] was 10.5 upbm affinity estimate (log intensity, higher = more binding, comparable within an allelic series); with VENTX [2], 11 upbm affinity estimate (log intensity, higher = more binding, comparable within an allelic series); with VENTX [3], 10.4 upbm affinity estimate (log intensity, higher = more binding, comparable within an allelic series).

Take CGAGCCAC: the binding signal with VENTX [1] is 8.17 upbm affinity estimate (log intensity, higher = more binding, comparable within an allelic series); with VENTX [2] it was 8.51 upbm affinity estimate (log intensity, higher = more binding, comparable within an allelic series); with VENTX [3], 8.31 upbm affinity estimate (log intensity, higher = more binding, comparable within an allelic series).

With CCCCATTA, the binding signal in the assay with VENTX [1] is 11.5 upbm affinity estimate (log intensity, higher = more binding, comparable within an allelic series); in the assay with VENTX [2], 12.3 upbm affinity estimate (log intensity, higher = more binding, comparable within an allelic series); with VENTX [3], 11.3 upbm affinity estimate (log intensity, higher = more binding, comparable within an allelic series).

Turning to AAACTAAT, the binding signal was 11 upbm affinity estimate (log intensity, higher = more binding, comparable within an allelic series) in the assay with VENTX [1]; 11.7 upbm affinity estimate (log intensity, higher = more binding, comparable within an allelic series) with VENTX [2]; 11 upbm affinity estimate (log intensity, higher = more binding, comparable within an allelic series) in the assay with VENTX [3].

Regarding CATGGCGG, the binding signal in the assay with VENTX [1] is 7.95 upbm affinity estimate (log intensity, higher = more binding, comparable within an allelic series); in the assay with VENTX [2], 7.8 upbm affinity estimate (log intensity, higher = more binding, comparable within an allelic series); with VENTX [3], 7.87 upbm affinity estimate (log intensity, higher = more binding, comparable within an allelic series).

In the case of CGAGACCG, the binding signal is 8.25 upbm affinity estimate (log intensity, higher = more binding, comparable within an allelic series) in the assay with VENTX [1]; 8.39 upbm affinity estimate (log intensity, higher = more binding, comparable within an allelic series) with VENTX [2]; 8.28 upbm affinity estimate (log intensity, higher = more binding, comparable within an allelic series) with VENTX [3].

Consider AAATTCGT, for which the binding signal was 9.56 upbm affinity estimate (log intensity, higher = more binding, comparable within an allelic series) with VENTX [1]; 9.96 upbm affinity estimate (log intensity, higher = more binding, comparable within an allelic series) with VENTX [2]; 9.72 upbm affinity estimate (log intensity, higher = more binding, comparable within an allelic series) in the assay with VENTX [3].

As for CGCATGCG, the binding signal was 8.34 upbm affinity estimate (log intensity, higher = more binding, comparable within an allelic series) in the assay with VENTX [1]; 8.73 upbm affinity estimate (log intensity, higher = more binding, comparable within an allelic series) with VENTX [2]; 8.4 upbm affinity estimate (log intensity, higher = more binding, comparable within an allelic series) with VENTX [3].

Regarding CGATTAAG, the binding signal in the assay with VENTX [1] is 11.4 upbm affinity estimate (log intensity, higher = more binding, comparable within an allelic series); with VENTX [2], 12.4 upbm affinity estimate (log intensity, higher = more binding, comparable within an allelic series); with VENTX [3], 11.3 upbm affinity estimate (log intensity, higher = more binding, comparable within an allelic series).

In the case of CTACCCGC, the binding signal in the assay with VENTX [1] is 8.06 upbm affinity estimate (log intensity, higher = more binding, comparable within an allelic series); in the assay with VENTX [2], 8.07 upbm affinity estimate (log intensity, higher = more binding, comparable within an allelic series); with VENTX [3], 8.08 upbm affinity estimate (log intensity, higher = more binding, comparable within an allelic series).

As to CATTAGAA, the binding signal with VENTX [1] was 10.5 upbm affinity estimate (log intensity, higher = more binding, comparable within an allelic series); in the assay with VENTX [2] it was 11.1 upbm affinity estimate (log intensity, higher = more binding, comparable within an allelic series); with VENTX [3], 10.4 upbm affinity estimate (log intensity, higher = more binding, comparable within an allelic series).

In the case of GTTATTCA, the binding signal with VENTX [1] is 9.35 upbm affinity estimate (log intensity, higher = more binding, comparable within an allelic series); with VENTX [2], 9.76 upbm affinity estimate (log intensity, higher = more binding, comparable within an allelic series); with VENTX [3], 9.4 upbm affinity estimate (log intensity, higher = more binding, comparable within an allelic series).

CGCTAGGC: the binding signal is 8.19 upbm affinity estimate (log intensity, higher = more binding, comparable within an allelic series) in the assay with VENTX [1]; 8.31 upbm affinity estimate (log intensity, higher = more binding, comparable within an allelic series) in the assay with VENTX [2]; 8.19 upbm affinity estimate (log intensity, higher = more binding, comparable within an allelic series) with VENTX [3].

Take ATTAGTGG: the binding signal in the assay with VENTX [1] is 11.7 upbm affinity estimate (log intensity, higher = more binding, comparable within an allelic series); in the assay with VENTX [2] it was 12.3 upbm affinity estimate (log intensity, higher = more binding, comparable within an allelic series); with VENTX [3] it was 11.4 upbm affinity estimate (log intensity, higher = more binding, comparable within an allelic series).

In the case of CCGAGCCC, the binding signal was 8.05 upbm affinity estimate (log intensity, higher = more binding, comparable within an allelic series) in the assay with VENTX [1]; 8.08 upbm affinity estimate (log intensity, higher = more binding, comparable within an allelic series) in the assay with VENTX [2]; 8.04 upbm affinity estimate (log intensity, higher = more binding, comparable within an allelic series) with VENTX [3].

Turning to TTACATAA, the binding signal is 9.95 upbm affinity estimate (log intensity, higher = more binding, comparable within an allelic series) in the assay with VENTX [1]; 10.4 upbm affinity estimate (log intensity, higher = more binding, comparable within an allelic series) with VENTX [2]; 9.97 upbm affinity estimate (log intensity, higher = more binding, comparable within an allelic series) with VENTX [3].

Consider AGGTCAGG, for which the binding signal in the assay with VENTX [1] was 8.18 upbm affinity estimate (log intensity, higher = more binding, comparable within an allelic series); with VENTX [2] it was 8.14 upbm affinity estimate (log intensity, higher = more binding, comparable within an allelic series); with VENTX [3] it was 8.06 upbm affinity estimate (log intensity, higher = more binding, comparable within an allelic series).

Turning to TCGATTAA, the binding signal was 11.4 upbm affinity estimate (log intensity, higher = more binding, comparable within an allelic series) in the assay with VENTX [1]; 12.3 upbm affinity estimate (log intensity, higher = more binding, comparable within an allelic series) with VENTX [2]; 11.2 upbm affinity estimate (log intensity, higher = more binding, comparable within an allelic series) in the assay with VENTX [3].
